# Experimental data: PubChem BioAssay
# Values joined by “and” are separate entries in the source; they are usually repeats but may differ in a detail not shown here. Equal entries are not always repeated. Records with an inconclusive call do not appear. For some assays here: Potency and affinity values are given separately. Active and inactive are the calls of the source. Cut-off read from the data, not from the text of the source: active = fluorescence slope change above about 50%; inconclusive = mostly about 31% to 49%; inactive = weaker than that.
# What was measured:
# [1] = blockers of polyQ-driven CASP3 activation – cell-based (AID 1583); details: polyglutamine-induced caspase-3 activation, cell assay; stronger effect = higher value;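 tested at 10 µM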
# [2] = yeast 75Q aggregation reduction – 75Q-TubU reporter (AID 1593); details: Yeast 75Q polyglutamine aggregation reporter
# [3] = restoration of touch response, mutant HTT neurons – whole organism, C. elegans mechanosensory neurons, N-terminal huntingtin (AID 1599); details: C. elegans polyQ-huntingtin mechanosensory neurons, stronger effect = higher value
# [4] = blockers of cytochrome c efflux from mitochondria – biochemical, purified mitochondria (AID 1603); details: stronger effect = lower value;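 note: mouse liver mitochondria challenged with calcium chloride; signal normalized to the plate average as 100%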
# [5] = polyglutamine aggregate formation blockers (AID 1604); details: polyglutamine-induced protein aggregation inhibition assay; stronger effect = higher value; tested at 2.5 µM
# [6] = target: ATP-dependent translocase ABCB1 (Homo sapiens) (UniProt P08183); test: P-glycoprotein substrate transport blockade – cell-based (AID 377); details: MDR1-expressing cells, fluorescent substrate accumulation slope; stronger effect = higher value; concentration not given here
# ATP-dependent translocase ABCB1 (Homo sapiens), sequence (P08183 whole entry, looked up): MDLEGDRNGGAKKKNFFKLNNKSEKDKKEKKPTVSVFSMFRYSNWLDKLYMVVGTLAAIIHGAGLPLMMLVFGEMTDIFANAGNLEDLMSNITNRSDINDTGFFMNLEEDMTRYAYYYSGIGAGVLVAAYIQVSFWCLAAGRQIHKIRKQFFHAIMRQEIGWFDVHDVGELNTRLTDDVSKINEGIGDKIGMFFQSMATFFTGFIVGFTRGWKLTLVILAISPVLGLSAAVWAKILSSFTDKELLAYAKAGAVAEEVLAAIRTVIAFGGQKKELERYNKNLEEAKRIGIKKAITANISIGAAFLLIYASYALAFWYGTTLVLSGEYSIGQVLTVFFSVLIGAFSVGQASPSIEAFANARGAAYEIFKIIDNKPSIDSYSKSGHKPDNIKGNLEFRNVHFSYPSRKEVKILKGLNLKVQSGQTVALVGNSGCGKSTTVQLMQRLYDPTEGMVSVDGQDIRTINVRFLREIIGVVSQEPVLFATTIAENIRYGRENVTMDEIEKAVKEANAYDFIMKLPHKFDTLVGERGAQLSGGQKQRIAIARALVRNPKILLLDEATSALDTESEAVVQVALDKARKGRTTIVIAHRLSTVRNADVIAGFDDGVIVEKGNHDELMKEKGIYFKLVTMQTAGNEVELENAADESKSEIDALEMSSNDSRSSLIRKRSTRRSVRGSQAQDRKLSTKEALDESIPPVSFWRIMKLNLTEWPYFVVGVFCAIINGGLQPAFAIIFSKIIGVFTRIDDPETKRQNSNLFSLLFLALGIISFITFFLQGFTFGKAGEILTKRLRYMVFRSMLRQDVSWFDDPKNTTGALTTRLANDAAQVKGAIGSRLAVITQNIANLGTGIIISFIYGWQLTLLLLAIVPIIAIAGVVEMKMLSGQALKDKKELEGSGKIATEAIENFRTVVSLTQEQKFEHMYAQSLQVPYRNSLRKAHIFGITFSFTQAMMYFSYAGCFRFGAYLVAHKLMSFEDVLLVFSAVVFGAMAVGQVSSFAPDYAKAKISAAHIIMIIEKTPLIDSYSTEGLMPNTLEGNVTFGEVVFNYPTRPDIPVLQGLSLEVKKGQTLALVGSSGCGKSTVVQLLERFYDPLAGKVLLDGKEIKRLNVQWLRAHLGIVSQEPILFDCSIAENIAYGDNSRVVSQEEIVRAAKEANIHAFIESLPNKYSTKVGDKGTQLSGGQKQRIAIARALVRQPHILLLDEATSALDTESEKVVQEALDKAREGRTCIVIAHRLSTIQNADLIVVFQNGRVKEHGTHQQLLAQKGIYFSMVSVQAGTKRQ
SMILES,inhibition [1],score [2],rescue above control [3],cytochrome c release ratio [4],inhibition of aggregation [5],fluorescence slope change [6]
NS(=O)(=O)c1cc2c(cc1Cl)NC(C1CC3C=CC1C3)NS2(=O)=O (stereo not given),13%,0.98,1.81,1.07,5.88%,–
COc1cc(C(=O)NCc2ccc(OCCN(C)C)cc2)cc(OC)c1OC,17.1%,1.06,-0.31,0.61,75.6%,–
NC(=O)c1ncn([C@@H]2O[C@H](CO)[C@@H](O)[C@H]2O)c1O,7.18%,1.36,-8.77,0.91,49%,–
CCOC(N)=O,-5.88%,1.23,-10,0.98,58.9%,–
CCCCC1C(=O)N(c2ccccc2)N(c2ccc(O)cc2)C1=O (stereo not given),-30.1%,0.89,-3.48,0.98,61%,–
CSc1ccc2c(c1)C(N1CCN(C)CC1)Cc1ccccc1S2 (stereo not given),7.11%,0.84,0,4.27,80.6%,–
CCN(CC)CCOCCOC(=O)C1(c2ccccc2)CCCC1,-3.33%,1.27,-4.04,0.8,94.4%,–
O=C(O)CCCCCCCC(=O)O,-26.7%,1.02,10.4,1.16,79.6%,–
CCCCCCCCCCCCCCCCCCOCC(O)CO (stereo not given),-51.6%,1.03,2.94,1,34.7%,–
CCCCOc1ccc(C(=O)CCN2CCCCC2)cc1,-5.19%,1.14,14.1,0.48,80.3%,–
CC(=O)Oc1cccc(O)c1,-9.3%,1.19,8.59,0.86,-34.2%,–
Oc1c(I)cc(I)c2cccnc12,17.6%,-0.2,-12.4,1.04,24.2%,–
NC(=O)NO,-0.33%,1.4,-1.6,0.82,85.9%,–
NC(=O)NC(=O)Cc1ccccc1,24.8%,1.34,-4.86,1.02,4.16%,–
CC(=O)Nc1ccc(S(=O)(=O)Nc2ccc([N+](=O)[O-])cc2)cc1,15.7%,1.4,-10.3,1.02,15.7%,–
CCN(CC)C(C)CN1c2ccccc2Sc2ccccc21 (stereo not given),-20.5%,1.11,-4.48,0.98,54.5%,–
CC(=O)OC/C=C(C)/C=C/C=C(C)/C=C/C1=C(C)CCCC1(C)C,-4.49%,1.02,0.33,1.12,85.2%,–
Nc1nc(=S)c2[nH]cnc2[nH]1,7.19%,1.07,-10.2,0.96,83.1%,–
O=C(O)CCCCC1CCSS1 (stereo not given),-33.9%,0.61,2.24,0.89,39.2%,–
CCN(CC)CCOC(=O)C(c1ccccc1)c1ccccc1,11.6%,0.88,8.76,1.09,66.7%,–
CN(C)C(=O)Oc1cccc([N+](C)(C)C)c1,15.7% and 16.9%,1.16 and 1.39,10.4 and -12.8,0.9 and 1.01,74.6% and 38%,–
CC(=O)NCCCCCC(=O)O,22.1%,1.42,-0.56,1.37,74.4%,–
CN1CCN(CC(=O)N2c3ccccc3C(=O)Nc3cccnc32)CC1,9.26%,1.57,18.8,1.27,63.5%,–
O=C1OCCN1/N=C/c1ccc([N+](=O)[O-])o1,4.31%,0.66,4.89,1.17,27%,–

SMILES,inhibition [1],score [2],rescue above control [3],cytochrome c release ratio [4],inhibition of aggregation [5],fluorescence slope change [6]
Cc1cc(N)c2ccccc2[n+]1CCCCCCCCCC[n+]1c(C)cc(N)c2ccccc21,-13.3%,0.06,-0.23,6.78,43.1%,97.9% (active)
CC(C(=O)O)c1ccc(C(=O)c2cccs2)cc1 (stereo not given),7.38%,0.92,-0.97,1.35,91.6%,12.2% (inactive)
Cn1c(=O)c2c(ncn2CC(O)CO)n(C)c1=O (stereo not given),-0.09%,1.08,-16.2,1.19,21.9%,–
O=C(O)c1cccnc1Nc1cccc(C(F)(F)F)c1,18.6%,-0.01,7.18,0.87,-18.2%,–
CCOC(=O)c1ccc(N)cc1,-9.37%,1.06,-11.4,0.65,53%,53.5% (active)
Cc1nc2sccn2c(=O)c1CCN1CCC(=C(c2ccc(F)cc2)c2ccc(F)cc2)CC1,-6.39%,1.46,0,0.36,7.32%,–
CCCCOc1ccc(OCCCN2CCOCC2)cc1,9.28%,1.09,8.67,0.73,65%,29.5% (inactive)
Fc1ccc(C(c2ccc(F)cc2)N2CCN(C/C=C/c3ccccc3)CC2)cc1,11.9%,0.72,11.5,1.24,27%,70.9% (active)
CCC(=O)c1c(O)cc(O)cc1O,6.37%,0.94,-3.67,1.29,38.9%,–
Cc1ccccc1OCC(O)CO (stereo not given),20.6%,1.31,-6.62,1.09,70.4%,59.3% (active)
COc1cnc(NS(=O)(=O)c2ccc(N)cc2)nc1,4.47%,1.34,-2.23,0.79,77.5%,9.5% (inactive)
C=CCc1ccc(O)c(OC)c1,-5.5%,1.31,11.4,1.29,81.4%,–
Cc1c(N(C)CS(=O)(=O)O)c(=O)n(-c2ccccc2)n1C,-33.9%,1.22,6.62,0.55,94.4%,12.6% (inactive)
C[N+]1(CCCCC[N+]2(C)CCCC2)CCCC1,-38.1%,1.14,1.54,0.89,49%,–
CCCCOC(=O)c1ccc(N)cc1,10.7%,0.73,12.6,0.92,7.84%,–
C=CCSCC1Nc2cc(Cl)c(S(N)(=O)=O)cc2S(=O)(=O)N1 (stereo not given),-19.5%,0.96,4.12,0.99,-7.48%,–
COc1ccc(CCN(C)CCCC(C#N)(c2ccc(OC)c(OC)c2)C(C)C)cc1OC (stereo not given),15.1%,1.28,2.45,0.62,62.8%,–
O=C1c2cccc(O)c2C(=O)c2c(O)cccc21,-36.4%,-0.3,-2,1.21,58.9%,–
S=P(N1CC1)(N1CC1)N1CC1,8.19%,0.94,-0.95,0.82,63.2%,–
CC(=O)N[C@@H](CS)C(=O)O,-21.7%,1.46,-1.36,1.05,79.6%,–
N[C@@H](CCC(=O)N[C@@H](CS)C(=O)NCC(=O)O)C(=O)O,17.6%,1.4,-4.11,0.98,45.5%,–
O=C1NCC2(CCN(CCc3ccccc3)CC2)O1,-2.12%,1.22,-3.96,1.11,88.9%,54.1% (active)
CC(C)(Oc1ccc(CCNC(=O)c2ccc(Cl)cc2)cc1)C(=O)O,-1.59%,1.19,-10.8,0.96,61%,88.6% (active)
Oc1ccc(Cl)cc1Cc1cc(Cl)ccc1O,7.6%,-0.49,0,0.36,29.6%,–

SMILES,inhibition [1],score [2],rescue above control [3],cytochrome c release ratio [4],inhibition of aggregation [5],fluorescence slope change [6]
CC(=O)Nc1ccc(O)cc1,-1.78%,1.1,12.7,1.05,74.9%,29.1% (inactive)
COc1cccc(OC)c1C(=O)N[C@@H]1C(=O)N2[C@@H]1SC(C)(C)[C@@H]2C(=O)O,11.5%,1.48,-12.3,0.93,45.9%,–
COc1ccc2[nH]cc(CCNC(C)=O)c2c1,-10%,1.34,0.33,0.49,46.1%,–
COc1ccc(C(=O)c2ccccc2)c(O)c1,16.9%,0.23,9.82,1.17,35%,–
Nc1ccc(N=Nc2ccccc2)c(N)n1,8.8%,1.35,-1.41,0.66,65.5%,–
O=C1c2ccccc2C(=O)C1c1ccccc1,16.8%,0.9,2.74,0.89,3.03%,–
CCN(CC)C(=O)c1cccc(C)c1,9.84%,1.21,-4.11,1.07,28.8%,–
CN(C)[C@@H]1C(=O)C(C(N)=O)=C(O)[C@@]2(O)C(=O)C3=C(O)c4c(O)ccc(Cl)c4[C@@H](O)[C@H]3C[C@@H]12,13.2%,0.8,0,2.6,27.8%,2.1% (inactive)
NC(CO)C(=O)NNCc1ccc(O)c(O)c1O (stereo not given),5.62%,1.68,7.52,0.53,89.7%,–
N[C@@H](Cc1ccc(O)c(O)c1)C(=O)O,-16.6%,1.55,6.71,0.96,83.3%,–
Nc1c(Br)cc(Br)cc1CNC1CCC(O)CC1 (stereo not given),-21.8%,1.12,-1.56,1.08,54.5%,57.2% (active)
Cc1cc(C(C)(C)C)c(O)c(C)c1CC1=NCCN1,-9.11%,1.29,2.64,0.88,6.98%,75.3% (active)
CCOc1ccc(NC(C)=O)cc1,-10.9%,0.84,-2.44,0.87,-59.3%,5.5% (inactive)
NCC1CCC(C(=O)O)CC1 (stereo not given),-11.3%,1.25,8.04,0.77,74.7%,64.7% (active)
COc1ccc2c(c1)c(CC(=O)OCC(=O)O)c(C)n2C(=O)c1ccc(Cl)cc1,-2.12%,0.67,4.6,1.11,77.8%,79% (active)
C/C=C(/C(=C/C)c1ccc(O)cc1)c1ccc(O)cc1,31.3%,0.33,-4.61,4.08,63.2%,10.7% (inactive)
CCCCOc1ccc(CC(=O)NO)cc1,-8.34%,1.21,-4.19,1.09,43.1%,103% (active)
O=C(COc1ccc(Cl)cc1)N1CCN(Cc2ccc3c(c2)OCO3)CC1,60.9%,1.15,29.5,1.17,63.9%,134% (active)
C1CCC(C(CC2CCCCN2)C2CCCCC2)CC1 (stereo not given),57.7%,0.35,-18,1.56,83.1%,352% (active)
COc1ccc(CN(CCN(C)C)c2ccccn2)cc1,17.1%,1.86,23.5,0.92,12.7%,102% (active)
CC(C)(Sc1cc(C(C)(C)C)c(O)c(C(C)(C)C)c1)Sc1cc(C(C)(C)C)c(O)c(C(C)(C)C)c1,-32.2%,0.29,-10.5,0.46,23.1%,6.4% (inactive)
CC(NCCC(c1ccccc1)c1ccccc1)c1ccccc1 (stereo not given),36.8%,1.04,0,0.33,-3.7%,200% (active)
CC(C)(Oc1ccc(Cl)cc1)C(=O)O,17.7%,1.27,11.6,1.13,38.2%,21.7% (inactive)
